# Laboratory results published in PubChem BioAssay (NCI).
# This is part of a sample that, as a whole, favours compounds with a hit. Of some 83,000 tested, about 20% had one in any assay.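 Cells were grown in 96-well plates and exposed to the test compound at a single concentration for 48 hours; results are reported as percent growth, with values below 10 considered active.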 Values without a mark were called inactive. The source made the active and inactive calls.
# Legend:
# Assay in all cases: NCI-60 one-dose screen, 48 h (100 = growth as untreated, 0 = no growth, -100 = all killed)
# Details in all cases: 10 µM unless noted
# [1] = tested on: EKVX NSCLC
# [2] = tested on: SN12C renal
# [3] = tested on: UO-31 renal
# [4] = tested on: ACHN renal
# [5] = tested on: CAKI-1 renal
# [6] = tested on: A498 renal
# [7] = tested on: CCRF-CEM leukemia
# [8] = tested on: MOLT-4 leukemia
# [9] = tested on: TK-10 renal
SMILES,growth [1],growth [2],growth [3],growth [4],growth [5],growth [6],growth [7],growth [8],growth [9]
COc1cc(NC(C)CCCN)c2nc(C)ccc2c1Oc1ccc(F)cc1 (configuration not stated),75.1%,69.9%,45.4%,84.6%,75.9%,60.4%,78.2%,63.1%,
O=C(N/N=C/c1cccc(O)c1O)c1ccccc1,,21.3%,4.38% (active),11.5%,-20.5% (active),81.1%,,9.39% (active),18.6%
O=C1/C(=C/c2cccc(Cl)c2)CCc2ccccc21,,95.9%,76.1%,103%,76.9%,,,83.3%,85.9%
CN1C(=O)C(C2=NN(C=O)C(c3ccc(F)cc3)C2)C(=O)N(C)C1=O (configuration not stated),101%,,96.6%,107%,,,77.4%,93.8%,99.1%
COc1cc(/C=C/c2cc(/C=C/c3ccc(O)c(OC)c3)n(C(=O)Cc3ccccc3)n2)ccc1O,,9.07% (active),-9.97% (active),5.4% (active),20.9%,-9.09% (active),0.172% (active),1.08% (active),
c1cc[n+](Cc2ccnc3ccccc23)cc1,,102%,73.6%,94.2%,91.1%,109%,,108%,
COc1cc(/C=C/c2cc(/C=C/c3ccc(O)c(OC)c3)n(C(=O)c3ccc(Cl)cc3)n2)ccc1O,,13.6%,,11.5%,17.9%,7.49% (active),0.628% (active),5.8% (active),
Cc1ccc(NC(=O)c2sc3nc4c(cc3c2N)C(=O)CCC4)cc1,,,84.8%,89.9%,56.6%,-3.97% (active),70.9%,95.9%,
COc1cccc(/C=C2\Cc3ccccc3C2=O)c1,,,90.7%,104%,96.9%,,,93.3%,103%
O=C(CSc1nnc(-c2cc(-c3ccccc3)nc3ccccc23)o1)c1ccc(Br)cc1,107%,,83.1%,107%,91.2%,102%,105%,104%,
Cc1n(Cc2ccc3ccccc3c2)cc[n+]1Cc1ccc2ccccc2c1,47%,,81.5%,80.1%,,31.2%,24.1%,11.3%,23.5%
O=C1/C(=C/c2ccccc2Cl)CCc2ccccc21,,94.6%,97.4%,112%,81.8%,,,90.9%,89.4%
CCCCOP(=O)(OCCCC)C(C(=O)OCC)C(CC(=O)OCC)C(=O)OCC (configuration not stated),,100%,91.9%,93.2%,98.4%,97.8%,,109%,
COc1cc(Cl)cc(-c2nn(-c3cccc(NC(=O)c4cc(C(F)(F)F)cc(C(F)(F)F)c4)c3)cc2-c2ccncc2)c1,,69.8%,54.3%,58.2%,68.6%,,57.1%,55.3%,
CCOC(=O)c1cnc2c(C)cc(C)cc2c1NCCCN(C)C,41%,,,28.7%,-7.71% (active),64.5%,19.8%,5.24% (active),30.7%
COc1cc(/C=C/C(=O)C(C(=O)/C=C/c2ccc(OC(=O)CCNC34CC5CC(CC(C5)C3)C4)c(OC)c2)C(=O)CCNC23CC4CC(CC(C4)C2)C3)ccc1OC(=O)CCNC12CC3CC(CC(C3)C1)C2 (configuration not stated),19.6%,5.02% (active),,6.38% (active),18.6%,59.3%,-36.4% (active),-20.4% (active),44.2%
COc1ccc(C(=O)/C=C/c2ccc(C)cc2)cc1OC,93%,75.7%,,86.2%,,80.7%,23.4%,52.1%,114%
Cc1cc(C)cc(S(=O)(=O)n2ccc(-c3ccc4c(c3)CCC(C)(C)O4)n2)c1,,88%,75%,92.8%,72.5%,63%,96.3%,91.4%,

SMILES,growth [1],growth [2],growth [3],growth [4],growth [5],growth [6],growth [7],growth [8],growth [9]
CCN(CC)CCNCC(=O)Oc1ccc(/C=C/C(=O)CC(=O)/C=C/c2ccc(OC(=O)CNCCN(CC)CC)c(OC)c2)cc1OC,5.1% (active),,,16.8%,22%,,-30.5% (active),0.439% (active),50.3%
Fc1ccc(-c2nn3c(-c4cc(C(F)(F)F)cc(C(F)(F)F)c4)nnc3s2)cc1,71.1%,46.7%,,11.6%,69.8%,-18.5% (active),87%,93%,-40% (active)
COc1cc(C2CC(C3C(=O)N(C)C(=O)N(C)C3=O)=NN2c2cc(Cl)cc(Cl)c2)cc(OC)c1OC (configuration not stated),93.8%,,83.2%,96.3%,,88.5%,88.3%,88.9%,94.1%
O=C1/C(=C/c2ccc(F)cc2)Cc2ccccc21,,99.5%,92.5%,98.2%,113%,,,98.3%,96.7%
CCCCCCCCN(CCO)CCCCCCCC,,104%,80.2%,96.6%,109%,111%,99.4%,90.7%,109%
C/C(=C\CCc1ccoc1)CC/C=C(\C)CCCC1COC(=O)C1 (configuration not stated),,94.8%,78.8%,97.5%,94.4%,91.3%,93%,92.2%,114%
Nc1c(C(=O)Nc2cccc(Cl)c2)sc2nc3c(cc12)C(O)CCC3 (configuration not stated),,,41.9%,43.3%,37%,-10.6% (active),15.7%,16.3%,
NS(=O)(=O)c1ccc(-n2nc(-c3ccc(Br)cc3)ccc2=O)cc1,,70.9% [100 µM],89.2% [100 µM],70.8% [100 µM],75.1% [100 µM],40.6% [100 µM],,92.6% [100 µM],22.2% [100 µM]
O=C(Nc1cccc(-n2cc(-c3ccncc3)c(-c3cc(O)cc(Cl)c3)n2)c1)Nc1ccc(Cl)c(Cl)c1,,14.9%,-41.3% (active),6.85% (active),5.31% (active),-2.98% (active),4.11% (active),-27.1% (active),
CCCCCc1c(C)[nH]c(/C=C2\N=C(c3ccc[nH]3)C=C2OCc2ccccc2)c1C,,-77% [100 µM] (active),-93.6% [100 µM] (active),-91.5% [100 µM] (active),-74.4% [100 µM] (active),-79.2% [100 µM] (active),,-57.8% [100 µM] (active),-81.3% [100 µM] (active)
COc1ccc2c(=O)c(OC)c(-c3cc(OC)c(OC)c(OC)c3)oc2c1,109%,77%,,92.2%,,96.1%,93.4%,99.6%,124%
O=[N+]([O-])c1ccc(NS(=O)(=O)c2ccc(Cl)c(Cl)c2)cc1,,60.9%,70%,94%,65.2%,55.9%,,81.3%,94.3%
COc1ccc(-c2cc(-c3cccnc3)nc(S(=O)(=O)CC(=O)Nc3ccc(C)cc3)c2C#N)cc1OC,,97.2%,59.8%,98.3%,91.2%,57.3%,100%,75.2%,
COc1ccc(/C=C2\CCc3ccccc3C2=O)cc1,,94.5%,87.5%,111%,50.8%,,,73.9%,79.8%
CSc1nc2nc3c(c(-c4ccc(C)cc4)c2c(=O)[nH]1)CN(C)C/C3=C\c1ccc(C)cc1,83.5%,102%,,94.9%,93.7%,,85.2%,87.2%,
CCN(CC)c1ccc(C(=C2C=CC(=[N+](CC)Cc3cccc(S(=O)(=O)O)c3)C=C2)c2ccc(N(CC)Cc3cccc(S(=O)(=O)O)c3)cc2)cc1,33.2%,22.8%,,77.3%,,36%,12.4%,48%,69.5%
Cc1sc2nc3c4ccccc4c(NCCCN(C)C)nn3c(=O)c2c1C,75.9%,,-91.9% (active),53.5%,84.4%,51.8%,-27.9% (active),-44.9% (active),78%
CC(=O)/C(=C/c1ccc(Cl)cc1)C(=O)c1ccccc1,,85.4%,65.5%,99.4%,85.2%,,,62%,101%
